The values below come from ChEMBL document CHEMBL1157539, “Thousands of chemical starting points for antimalarial lead identification” (Nature, 2010).

Common to all, as to format: functional
Test [1] has as its system Plasmodium falciparum. As to the kind of experiment: GSK_TCMDC: Inhibition of Plasmodium falciparum 3D7 in whole red blood cells, using parasite LDH activity as an index of growth. Test compounds present at 2uM.
The test system of test [2] is Plasmodium falciparum. As to the kind of experiment: GSK_TCMDC: Inhibition of Plasmodium falciparum Dd2 in whole red blood cells, using parasite LDH activity as an index of growth. Test compounds present at 2uM.
The next test has as its system HepG2. In words: GSK_TCMDC: Percent inhibition of human HepG2 cell line. Test compounds present at 10uM.

Regarding `COc1ccc(-c2nc(NC(=O)CS(=O)(=O)c3ccccc3)sc2C)cc1`, the figures for the Inhibition in the test on Plasmodium falciparum [1], in the test with Plasmodium falciparum [2] and with HepG2 were 99%, 82% and 7%, respectively.

Take `COc1ccccc1N1CCN(Cc2c(NC(C)=O)sc(C)c2C)CC1`: the Inhibition was 95% in the test with Plasmodium falciparum [1], 80% in the test on Plasmodium falciparum [2] and 9% in the test with HepG2.

Regarding `Br.CCCc1cc(C)ccc1OCCCON1C(N)=NC(N)=NC1(C)C`, the Inhibition came out at 97% with Plasmodium falciparum [1], 97% with Plasmodium falciparum [2] and 64% with HepG2.

As for `OC(CNc1ccnc(Nc2ccc(Cl)cc2)n1)c1cccc(C(F)(F)F)c1` (stereo not given), the results for the Inhibition with Plasmodium falciparum [1], in the test with Plasmodium falciparum [2] and in the test on HepG2 were 100%, 84% and 9%, respectively.

In the case of `NC1CCN(Cc2cccc(-c3csc(-c4nc5ccccc5[nH]4)c3)c2)C1.O=C(O)C(F)(F)F` (stereo not given), the Inhibition with Plasmodium falciparum [1] was determined as 99%; in the test on Plasmodium falciparum [2] it was 10%; in the test with HepG2, 10%.

Turning to `O=C(Nc1ccc(-c2oc(C(=O)NCCc3cccc(Cl)c3)cc2-c2ccncc2)cc1)Nc1cccc(Cl)c1.O=C(O)C(F)(F)F`, the values for the Inhibition in the test with Plasmodium falciparum [1], with Plasmodium falciparum [2] and with HepG2 were 99%, 84% and 13%, respectively.

For the compound `CCCCCc1ccc(NC(=O)Nc2ccc(Cn3ncc(N4CCCNCC4)c(Cl)c3=O)cc2)cc1.O=C(O)C(F)(F)F`, the Inhibition turned out to be 87% in the test with Plasmodium falciparum [1], 23% in the test on Plasmodium falciparum [2] and 15% in the test with HepG2.

Take `COc1ccc(CNCc2ccc(F)cc2)cc1-c1ccc(OC)c(S(=O)(=O)NCCN2CCCC2)c1.O=C(O)C(F)(F)F`: the Inhibition is given as 100% in the test on Plasmodium falciparum [1], 88% with Plasmodium falciparum [2] and 24% in the test on HepG2.

On to `O=C(NC1CC1)C1CCN(Cc2cc3ccccc3n2Cc2ccc(Cl)cc2)CC1`, for which the figures for the Inhibition in the test on Plasmodium falciparum [1], with Plasmodium falciparum [2] and in the test on HepG2 were 95%, 96% and 16%, respectively.

As for `COc1cc(Nc2nccc(Nc3ccc4c(C)n[nH]c4c3)n2)cc2ccccc12.Cl`, the figures for the Inhibition in the test on Plasmodium falciparum [1], in the test on Plasmodium falciparum [2] and with HepG2 were 100%, 82% and 13%, respectively.

The term Inhibition denotes the percentage by which the read-out fell short of the control. A lower Inhibition goes with a weak effect.
